# Assay results: PubChem BioAssay
# Assay: small-molecule binders of probe aNOTCH2, primary screen, biochemical, small-molecule microarray, 635/667 nm fluorescence (AID 1121);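 also: score merges feature fluorescence read at 667 nm with its signal to noise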
# Conditions: higher = more signal
row,Compound,composite z-score
1,C=CC[C@@]12N=C(c3ccc(OCCCO)cc3)O[C@@H]1c1ccccc1N(CCS(=O)(=O)c1ccccc1)C2=O,-0.16
2,CC(C)N1CC=CC23O[C@@H]4C=CCCOC(=O)C4[C@H]2C(=O)N(CCO)[C@@H]3C1=O (stereo partly specified),-0.125
3,CCOC(=O)C[C@H]1[C@H](OC(=O)c2ccc(-c3ccccc3)cc2)[C@@H](NC(=O)C2CCCCC2)c2cc(OCCCO)ccc2N1C(=O)c1ccccc1,-0.152
4,C=CCN1Cc2ccccc2C[C@@]2(N=C(c3ccc(OCCCO)cc3)O[C@H]2c2ccccc2)C1=O,-0.0148
5,O=C1O[C@H](c2ccccc2)[C@H](c2ccccc2)N2[C@H]1[C@@H](C(=O)O)[C@]1(C(=O)Nc3ccccc31)[C@H]2c1ccc(O)cc1,-0.131
6,CN(C)CCCNC(=O)[C@@]1(C)c2ccccc2C(=O)N(Cc2cc(C(F)(F)F)cc(C(F)(F)F)c2)[C@H]1c1ccc(CO)cc1,-0.0341
7,CCOC(=O)C[C@H]1[C@H](OC(=O)c2ccc(C(=O)c3ccccc3)cc2)[C@@H](NC(=O)c2ccc3ccccc3c2)c2cc(OCCCO)ccc2N1C(=O)c1ccccc1,0.127
8,Cc1c(NC(=O)/C(C#N)=C/C=C/c2ccccc2[N+](=O)[O-])c(=O)n(-c2ccccc2)n1C,-0.0234
9,C=CC[C@]12N=C(c3ccc(OCCCO)cc3)O[C@H]1c1ccccc1N(C)C2=O,0.0424
10,CC(C)CCC[C@@H](C)[C@H]1CC[C@@]2(C)C3=C(CC[C@]12C)[C@@]1(C)CC[C@H](OC(=O)c2ccc(Br)cc2)C(C)(C)C1CC3 (stereo partly specified),-0.117
11,Cc1ccc(F)cc1S(=O)(=O)N[C@@H]1CCN(Cc2ccc(Oc3ccccc3)cc2)C1,-0.165
